Source: PubChem BioAssay
Sampled rows, rich in hits. Any-hit rate of the full collection: about 1.5%.
TrxR1 substrate = rat thioredoxin reductase 1 substrate activity | Potency, µM (highest dose often 114 µM) | AID 588456 | O89049 | purified TrxR1 substrate turnover, NADPH consumption readout | 390,000 tested, 0.01% active; note: nearly all actives have a fitted effect of over 50% in size
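Rat TrxR1, dispensed at 90 nM, was prereduced with 400 uM NADPH (final) for 5 min at ~22 deg C, then incubated with compound 15 min before 400 uM selenite. A first-read NADPH fluorescence drop versus no-compound background flagged substrates.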
GALK inh = blocks human galactokinase activity. P51570. Purified GALK, Kinase-Glo residual ATP luminescence. 270,000 tested, 0.007% active. Potency, µM (top dose mostly 57.5 µM), most hits filed as inhibitors
Target sequence (P51570 whole entry, looked up): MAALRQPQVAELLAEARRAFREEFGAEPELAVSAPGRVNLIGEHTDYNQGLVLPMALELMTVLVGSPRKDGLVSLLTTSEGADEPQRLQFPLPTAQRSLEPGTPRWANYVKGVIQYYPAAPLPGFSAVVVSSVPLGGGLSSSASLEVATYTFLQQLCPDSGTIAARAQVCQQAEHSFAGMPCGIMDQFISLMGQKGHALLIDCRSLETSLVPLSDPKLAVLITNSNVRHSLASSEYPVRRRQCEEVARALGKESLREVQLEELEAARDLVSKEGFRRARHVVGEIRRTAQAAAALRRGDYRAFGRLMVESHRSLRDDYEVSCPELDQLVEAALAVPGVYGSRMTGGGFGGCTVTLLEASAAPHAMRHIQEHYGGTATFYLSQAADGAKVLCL
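Galactose (100 uM) and ATP (35 uM) were turned over by 5 nM GALK for 1 h at RT. Kinase-Glo Plus then converted the remaining ATP into a luminescent signal.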
FBPA coupling cs = coupling enzyme interference in Giardia aldolase counter-screen. AID 2472. activity change, negative = inhibition, % at 58.2 µM, hits read low. coupling enzyme system counterscreen, AmpLite Red fluorescence. 290,000 tested, 0.67% active; in the data active = activity change below about -30%
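Final compound at 57.5 uM, incubated 10 min at RT with coupling enzyme reagent (glyceraldehyde-3-phosphate), then 20 min with substrate and AmpLite Red detection. Fluorescence read at 525/598 nm; tests interference with the coupling assay, not aldolase inhibition.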
USP1 inh = blocks the human USP1/UAF1 deubiquitinase complex; recombinant USP1/UAF1, Ub-Rhodamine cleavage fluorescence; Potency, µM (highest dose often 57.1 µM), hits mostly inhibitors; AID 743255; O94782; 390,000 tested, 0.23% active; note: nearly all actives have a fitted effect of over 60% in size
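USP1/UAF1 complex at 1 nM was preincubated with compound for 15 min at room temperature, then Ub-Rho substrate (150nM final) was added. Fluorescence (480/540 nm) was read kinetically, 6 reads every 60 seconds.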
TrxR1 inh = rat TrxR1 inhibition; O89049; recombinant rTrxR1, NADPH fluorescence consumption, selenite substrate; Potency, µM (highest dose often 114 µM), hits mostly inhibitors; 390,000 tested, 1% active; note: nearly all actives have a fitted effect of over 65% in size
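Rat TrxR1 (90 nM in the dispensed reagent) was pre-reduced with 400 uM NADPH for 5 min at room temperature, then incubated with compound for 15 min. After 400 uM selenite was added, NADPH fluorescence (Ex 340/Em 450 nm) was followed for 8 min.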
Each line names hits and unclear results; the compound was inactive in the other large screens; ! = repeats disagree. Unless noted, calls come from the whole dose curve; as a rule, active = well fitted curve in the direction sought with a large enough effect; inconclusive = small, poorly fitted or top-dose-only effect, or another doubt; inactive = no such curve, though single readings can be large; an effect the other way counts as inactive or inconclusive.

COC(=O)c1ccc(-c2ccc(/C=N/N3C(=O)C4C5C=CC(C6CC56)C4C3=O)o2)cc1 (stereo not given)	TrxR1 inh 20µM
C/C(=C1/C=Nc2ccccc21)c1ccc(N(C)C)cc1	none (no result: GALK inh, FBPA coupling cs, USP1 inh)
CCCOC(=O)c1ccc(NC(=O)C2C3C=CC(O3)C2C(=O)O)cc1 (stereo not given)	TrxR1 inh 40µM
C=CCN1CCN(C(c2ccccc2)c2nnnn2CCC(C)C)CC1 (stereo not given)	TrxR1 inh 28.2µM
S=c1c2c(nc3nc[nH]n13)CCC2	FBPA coupling cs -36, TrxR1 inh inconclusive
CCc1cnc2ccccc2c1/C=C/c1ccc(N(C)C)cc1	none (no result: GALK inh, FBPA coupling cs, USP1 inh)
NNC(=O)Nc1cccc(C(F)(F)F)c1	none
CCOC(=O)CCN1C(=O)[C@@H]2[C@H]3C(=CC[C@H]2C1=O)C(=O)[C@H]1O[C@H]1[C@H]3O	none (no result: TrxR1 substrate, GALK inh, USP1 inh, TrxR1 inh)
Cc1ccc(C)n1Cc1ccc(C(=O)O)cc1	USP1 inh 25µM, TrxR1 inh inconclusive
C=CCN1CCN(C(c2ccc(OC)c(OC)c2)c2nnnn2C(C)(C)C)CC1 (stereo not given)	FBPA coupling cs -72.3, TrxR1 inh inconclusive
CC(=O)c1ccc(NC(=O)C2C3C=CC(O3)C2C(=O)O)cc1 (stereo not given)	none
C[C@H]1Cc2c(COc3ccccc3)nc3c(c2CO1)CN(C(=O)c1cccnc1)CC3	none (no result: TrxR1 substrate, GALK inh, USP1 inh, TrxR1 inh)
Cc1cccc(OCCC(=O)NCC(=O)Nc2cccc(C)c2C)c1	FBPA coupling cs -35.1
COc1cccc(NC(=O)COc2ccccc2C(=O)Nc2ccccc2)c1	none (no result: GALK inh, FBPA coupling cs, USP1 inh)
O=C(CCCCN1CCCCC1)c1ccccc1	none (no result: GALK inh, FBPA coupling cs)
Cc1cc(Cl)nc2nc(Cl)ccc12	none (no result: GALK inh, FBPA coupling cs, USP1 inh)
Cc1ccc(N2C(=O)C3C4C=CC(CNC(=S)N5CCN(c6ccccc6)CC5)(O4)C3C2=O)cc1 (stereo not given)	TrxR1 inh 20µM
CC1(OC(=O)C2CCCC2)C(=O)C=C2C=C(c3ccsc3)N(CCN3CCOCC3)C=C2C1=O (stereo not given)	FBPA coupling cs -44 (no result: TrxR1 substrate, USP1 inh, TrxR1 inh)
COc1cccc(S(=O)(=O)N2CCN(c3nc(-c4cccs4)nc4ccccc34)CC2)c1	none (no result: GALK inh, FBPA coupling cs, USP1 inh)
COc1cc2c(NC3CCN(C)CC3)nc(N3CCCN(C)CC3)nc2cc1OCCN(C)C	none (no result: GALK inh, FBPA coupling cs, USP1 inh)
COc1cc(C2C(C#N)=C(N)N(c3cccnc3)C3=C2C(=O)CCC3)ccc1O (stereo not given)	none
C[C@@H]1[C@H](c2ccccc2)OCCS(=O)(=O)N1Cc1cccc(Cl)c1	none (no result: GALK inh, FBPA coupling cs, USP1 inh)
N#Cc1cc([N+](=O)[O-])c2sc(C(N)=O)[n+]([O-])c2c1	none (no result: GALK inh, FBPA coupling cs, USP1 inh)
Cc1nc2c(cc(Oc3ccc(S(=O)(=O)N4CCOCC4)cn3)c3ccsc32)s1	FBPA coupling cs -40
Cc1cc(N2CCOCC2)nc2ccc(NC(=O)CCC(=O)N3CCC(C)CC3)cc12	FBPA coupling cs -33.0
S=C(NCCc1ccccc1)Nc1cccc2cnccc12	FBPA coupling cs -36
C=C1C=C(C(F)F)n2ncc(C(=O)NCc3ccc(F)cc3)c2N1	none (no result: GALK inh, FBPA coupling cs, USP1 inh)
CCCCN(CCC(=O)O)c1ccc(/C=C/c2ccnc3ccccc23)cc1	none (no result: GALK inh, FBPA coupling cs, USP1 inh)
COc1ccc(C(=O)/C=C/Sc2nc3ccccc3o2)cc1	USP1 inh inconclusive, TrxR1 inh 1µM
C#CCCCO/N=C1/C[C@@H](O)[C@@H](O)[C@@H]2[C@@H]3C(=O)N(C4CCCCC4)C(=O)[C@H]3CC[C@H]12	none (no result: TrxR1 substrate, GALK inh, USP1 inh, TrxR1 inh)
Cc1onc(-c2ccccc2Cl)c1C(=O)NCc1ccco1	TrxR1 inh 50.1µM
COC(=O)CCC(=O)OC1(C)C(=O)C2=CN(C3CCCC3)C(c3ccc(OC)cc3)=CC2=C(Br)C1=O (stereo not given)	FBPA coupling cs -41.0, USP1 inh 25.1µM
